# ROS inducer = ROS inducers in U2OS cancer cells, primary screen, cell-based, H2DCF-DA fluorescence. U2OS ROS induction. ROS induction (% of piperlongumine), % at 10 µM. 46,000 compounds, 2% hits; in the data active = ROS induction above about 79%, passing the limit was not always enough
# YB-1 expression = inhibitors of YB-1 gene expression, primary screen, cell-based, fluorescence; 30,000 compounds, 0.37% hits; U2OS, qRT-PCR YB-1 vs CDIP delta delta Cp, 16 h; stronger effect = higher value; zero = DMSO, each unit about twofold; delta delta Cp (YB-1 minus CDIP) (test concentration not listed); AID 434959, 2010;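 active = delta delta Cp rounded down to an integer at or above 3, about 3 SD of DMSO wells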;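 note: higher means less YB-1 transcript or more CDIP transcript relative to DMSO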
# Numbers stand for hits; 0 = inactive; - = not tested or not shown. Most compounds without a hit are left out; they make up all but 2.1% or so of the library.
SMILES,ROS inducer,YB-1 expression
C[C@@H]1CN([C@@H](C)CO)C(=O)c2cccc(NS(=O)(=O)c3ccccc3)c2O[C@H]1CN(C)Cc1ccc(Cl)c(Cl)c1,151,0
O=C(CSc1nnnn1-c1ccccc1)Nc1cc(Cl)ccc1C(=O)O,154,-
CCOC(=O)c1c(CS(=O)c2ccc(Cl)cc2)oc2c(F)c(F)c(F)c(F)c12 (centres undefined),0,-
Cc1ccc(S(=O)(=O)Nc2cccc3c2O[C@H](CN(C)Cc2ccc(Oc4ccccc4)cc2)[C@@H](C)CN([C@H](C)CO)C3=O)cc1,0,19
Cc1c(Br)c([N+](=O)[O-])nn1C(C)C(=O)NCc1ccco1 (centres undefined),0,-
CN(C)CCCn1cc(C2=C(c3c[nH]c4ccccc34)C(=O)NC2=O)c2ccccc21,81.0,0
COc1ccc(-n2cc(-c3ccccc3)c3c(N4CCCCC4)ncnc32)cc1,115.7,-
CCn1c(SCC(=O)Nc2cc(C)c(Cl)cc2OC)nnc1-c1cnccn1,0,-
C[C@@H]1CN([C@H](C)CO)C(=O)c2cc(NC(=O)CCC(F)(F)F)ccc2O[C@@H]1CN(C)C(=O)Nc1ccccc1,0,0
COc1ccc(S(=O)(=O)Nc2cccc3c2O[C@@H](CN(C)C(=O)Nc2c(C)noc2C)[C@H](C)CN([C@@H](C)CO)C3=O)cc1,0,0
COC(=O)c1nn(-c2ccc(Br)cc2C)c(Br)c1C(=O)OC,0,-
COCCOC(=O)N1C(=O)[C@@]2(c3cc(C#Cc4ccc(OC)cc4)ccc31)[C@H](C(=O)N1CCc3cc(OC)c(OC)cc3C1)[C@H]1C(=O)O[C@H](c3ccccc3)[C@H](c3ccccc3)N1[C@@H]2c1ccccc1OCCO,0,0
COC(=O)c1cccc(NC(=O)CSc2nc3ccccc3s2)c1,0,-
C[C@@H]1CN([C@H](C)CO)C(=O)c2cccc(NC(=O)Nc3ccc(F)cc3)c2O[C@H]1CN(C)S(=O)(=O)c1ccc(F)cc1,0,0
CC1(C)CC(=O)C2=C(C1)N(Cc1ccco1)C(=O)NC2(C(F)(F)F)C(F)(F)F,0,0
COC(=O)C(CC#Cc1ccc2c(c1)[C@]1(C(=O)N2)[C@H](C(=O)N2CCCCCCC2)[C@H]2C(=O)O[C@H](c3ccccc3)[C@H](c3ccccc3)N2[C@@H]1c1ccc(OCCO)cc1)C(=O)OC,104,0
N#Cc1cc2c(nc1SCCS(=O)(=O)c1nc3ccccc3s1)CCCC2,0,-
COc1ccc([C@H]2C=C(C(=O)NCc3ccccc3)O[C@@H](OCc3ccc(CO)cc3)C2)cc1,0,3.3
Cc1noc(C)c1S(=O)(=O)N(C)C[C@@H]1Oc2ccc(NC(=O)Nc3ccc(F)cc3)cc2CC(=O)N([C@@H](C)CO)C[C@@H]1C,0,0
C[C@@H]1CN([C@H](C)CO)C(=O)c2cccc(NS(=O)(=O)c3ccccc3)c2O[C@H]1CN(C)C(=O)Nc1cccc2ccccc12,0,0
O=C(CSc1nnnn1-c1ccccc1)Nc1cc(Cl)c(Cl)cc1Cl,0,-
COc1ccc(NC(=O)N(C)C[C@@H]2Oc3ccc(NC(=O)Cc4ccccc4)cc3CC(=O)N([C@@H](C)CO)C[C@@H]2C)cc1,0,0
N#CCSc1nc2c(sc3ccccc32)c(=O)n1C1CCCCC1,157.4,-
O=C(O)C1C2C=CC(O2)C1C(=O)Nc1ccc(S(=O)(=O)N2CCc3ccccc32)cc1 (centres undefined),0,-
C[C@H]1CN([C@@H](C)CO)C(=O)Cc2cc(NS(=O)(=O)c3cccs3)ccc2O[C@H]1CN(C)Cc1ccc(-c2ccccc2)cc1,0,0
SMILES,ROS inducer,YB-1 expression
Cc1[nH]n(-c2ccccc2)c(=O)c1Cc1c(Cl)cccc1Cl,0,0
C[C@@H]1CN([C@@H](C)CO)C(=O)c2cccc(NS(=O)(=O)c3ccc(F)cc3)c2O[C@@H]1CN(C)Cc1ccc(-c2ccccc2)cc1,0,0
CC/C=C\C=C1\C(=O)C=CC1CCCCCCCC(=O)O (centres undefined),87,0
Cc1c(Br)c([N+](=O)[O-])nn1C(C)C(=O)Nc1ccc(CC#N)cc1 (centres undefined),0,-
CNc1ccccc1C(=O)OCC(=O)c1ccccc1,0,-
COc1ccc(NC(=O)Nc2ccc3c(c2)C(=O)N([C@H](C)CO)C[C@@H](C)[C@@H](CN(C)Cc2ccc(Cl)c(Cl)c2)O3)cc1,0,0
COc1cc2c(cc1OC)CN(C(=O)[C@H]1[C@@H]3C(=O)O[C@@H](c4ccccc4)[C@@H](c4ccccc4)N3[C@@H](c3ccc(OCCO)cc3)[C@]13C(=O)Nc1ccc(C#CC4=CCCCC4)cc13)CC2,0,0
O=C(NCc1ccccn1)c1cnn2c(C(F)(F)F)cc(-c3cccs3)nc12,0,-
O=C(CSc1nc2c(sc3ccccc32)c(=O)n1CC1CCCO1)c1ccccc1 (centres undefined),111.5,-
C[C@@H]1CN([C@@H](C)CO)C(=O)Cc2cc(NC(=O)C3CC3)ccc2O[C@@H]1CN(C)CC1CCCCC1,0,0
C=CCNC(=O)[C@H]1[C@@H]2C(=O)O[C@@H](c3ccccc3)[C@@H](c3ccccc3)N2[C@@H](c2ccccc2OCCO)[C@]12C(=O)N(C(=O)OCCOC)c1ccccc12,177.9,0
COc1ccc(C#Cc2ccc3c(c2)[C@]2(C(=O)N3)[C@H](c3ccccc3OCCO)N3[C@H](c4ccccc4)[C@H](c4ccccc4)OC(=O)[C@H]3[C@@H]2C(=O)N2CCc3cc(OC)c(OC)cc3C2)cc1,0,0
CCCc1nc(C)c2c(=O)[nH]c(-c3cc(S(=O)(=O)N4CCN(CC)CC4)ccc3OCC)nn12,134,0
COc1ccc(NC(=O)CN(c2cccc3ccccc23)S(C)(=O)=O)cc1OC,0,-
C=C(C)CNc1nc(-c2ccccc2)c(-c2ccccc2)s1,0,-
COC(=O)c1cn(CC(N)=O)c2ccccc12,0,-
COc1ccc(S(=O)(=O)Nc2ccc3c(c2)CC(=O)N([C@H](C)CO)C[C@H](C)[C@H](CN(C)C(=O)NC(C)C)O3)cc1,0,0
COc1ccc(NC(=O)Nc2cccc3c2O[C@H](CN(C)C(=O)Nc2ccccc2)[C@@H](C)CN([C@H](C)CO)C3=O)cc1,0,0
C[C@H](CO)N1C[C@H](C)[C@H](CN(C)C(=O)Nc2ccc(C(F)(F)F)cc2)Oc2ccc(NC(=O)Cc3cn(C)c4ccccc34)cc2CC1=O,0,0
C[C@H](CO)N1C[C@H](C)[C@H](CN(C)Cc2ccc3c(c2)OCO3)Oc2c(NC(=O)c3cnccn3)cccc2C1=O,0,0
Cc1nc(Oc2ccc(NC(=O)c3ccccc3)cc2)c2c3c(sc2n1)CCC3,0,0
C[C@H]1CN([C@@H](C)CO)C(=O)Cc2cc(NC(=O)Cc3cn(C)c4ccccc34)ccc2O[C@H]1CN(C)C(=O)Nc1ccc(C(F)(F)F)cc1,99.5,0
COC(=O)C1=C2C(=O)c3c(O)cc(CO)cc3OC2C(O)C=C1 (centres undefined),146.1,0
CCCc1c(C(=O)OCC)c(C(=O)OCC)c2c(-c3ccccc3)nc(N3CCOCC3)nn12,114,3.2
Cc1cc(C)c(C#N)c(SCCS(=O)(=O)c2nc3ccccc3s2)n1,141,-
C[C@H]1CN([C@@H](C)CO)C(=O)Cc2cc(NS(C)(=O)=O)ccc2O[C@@H]1CN(C)Cc1ccccc1,131,0

# Source: PubChem
